Gal4-VP16 FLuc: VP16 counterscreen qHTS for inhibitors of ROR gamma transcriptional activity; Drosophila S2 Gal4-VP16 UAS-luciferase, luminescence, 20 h; 310,000 tested, 3.5% active; Potency, µM (doses to about 53.6 µM), without a hit: top-dose activity, negative = inhibition, usual class: inhibitors;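 further: Gal4-VP16 expression switched on by copper sulfate through the metallothionein promoter; potency means the concentration at half of the fitted maximal effect; nearly all actives have a fitted effect of over 50% in size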
TSHR antag: Antagonists of the Thyroid Stimulating Hormone Receptor: HTS campaign; Thyrotropin receptor (Homo sapiens), P16473; TSHR-expressing cells, TSH-stimulated cAMP HTRF, 2 h; hits give low values; activity change, negative = inhibition, % at 11.5 µM; 330,000 tested, 0.2% active;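 active means activity change below a set negative limit, meaning inhibition stronger than a set level, cut at about -70% in these data; inconclusive means activity change between two set negative limits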
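Freshly harvested TSHR cells receive pin-tooled compound, then EC80 TSH at 4nM final. After 2 hours at 37 deg C, antibody in lysis buffer and cAMP-d2 are added; 30 minutes at ambient temperature precede the HTRF read.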
Coupling enz: qHTS Assay for Inhibitors of Fructose-1,6-bisphosphate Aldolase from Giardia Lamblia: Coupling assay counterscreen | activity change, negative = inhibition, % at 58.2 µM, hits read low | AID 2472, 2010 | coupling enzyme system counterscreen, AmpLite Red fluorescence | 290,000 tested, 0.67% active; in the data active means activity change below about -30%
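Fluorescence at 525 nm excitation and 598 nm emission measured inhibition of the coupled detection system without aldolase. Compounds (at 57.5 uM final) were preincubated 10 min at room temperature with coupling enzyme reagent before a 20 min substrate/AmpLite Red step.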
RORg inh: qHTS for inhibitors of ROR gamma transcriptional activity; Drosophila S2 Gal4-RORgamma UAS-luciferase reporter, 20 h; 310,000 tested, 5.4% active; Potency, µM (titrated, usually from 53.6 µM), without a hit: at the highest dose activity change, negative = inhibition, hits mostly inhibitors; further: potency means the concentration at half of the fitted maximal effect; nearly all actives have a fitted effect of over 60% in size
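Schneider cells (Drosophila), stable Gal4 DBD–ROR gamma + UAS-luc; 1 hr cmpd preincubation; Cu2+ induction 700 uM final; 20 hr ambient; luminescence.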
ELG1 DNA repair: qHTS screen for small molecules that inhibit ELG1-dependent DNA repair in human embryonic kidney (HEK293T) cells expressing luciferase-tagged ELG1; HEK293T ELG1-luciferase reporter, luminescence, 16 h; DNA damage induced by 5-fluorouridine; Potency, µM (highest dose often 46.1 µM), for the others: at the highest dose activity change, negative = inhibition, hits mostly inhibitors; 330,000 tested, 2.3% active; AID 504467, 2011; further: potency means the concentration at half of the fitted maximal effect; nearly all actives have a fitted effect of over 55% in size
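DMSO vehicle served as the neutral condition. Each well held 2,000 cells given 5-fluorouridine plus compound; after 16 hr at 37 °C/5% CO2, ONE-Glo was added and luciferase measured 30 min later.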
ELG1 FLuc counter: qHTS screen for small molecules that inhibit ELG1-dependent DNA repair: Hit Confirmation in Cell-Based Luciferin Assay; shares compounds with ELG1 DNA repair; cell-free firefly luciferase luminescence counter-screen, ViewLux; Potency, µM (highest dose often 46.1 µM), for the others: at the top dose activity change, negative = inhibition, most hits filed as inhibitors; 350 tested, 3% active; AID 624247, 2012; further: potency means the concentration at half of the fitted maximal effect
ELG1-Luc inh: HTS assay for small molecules that inhibit ELG1-dependent DNA repair in human embryonic kidney (HEK293T) cells expressing luciferase-tagged ELG1: Hit Confirmation | Potency, µM (doses to about 46.1 µM), without a hit: at the highest dose activity change, negative = inhibition, hits mostly inhibitors | AID 624248, 2012 | HEK293T ELG1-luciferase levels, luminescence; cells co-treated with 5-fluorouridine | shares compounds with ELG1 DNA repair | 670 tested, 68% active; further: potency means the concentration at half of the fitted maximal effect; nearly all actives have a fitted effect of over 55% in size
ELG1-Luc MMS: MMS-stimulated human ELG1 repair inhibition, confirmed. shares compounds with ELG1 DNA repair. HEK293T luciferase-tagged ELG1 level, MMS stimulated. Potency, µM (titrated, usually from 46.1 µM), for inactives: top-dose activity change, negative = inhibition, actives largely listed as inhibitors. 670 tested, 53% active; further: potency means the concentration at half of the fitted maximal effect; nearly all actives have a fitted effect of over 60% in size
ELG1 5FU viab: qHTS screen for small molecules that inhibit ELG1-dependent DNA repair: Hit Confirmation with 5FU Viability; shares compounds with ELG1 DNA repair; cell viability with 5-FU, ELG1-dependent repair; Potency, µM (series often up to 46.1 µM), without a hit: at the highest dose activity change, negative = viability loss, usual class: cytotoxic; 670 tested, under 10 active; AID 624250, 2012;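 further: ELG1-luc HEK293T cells cotreated with 5-fluorouridine at 10 µM final; potency means the concentration at half of the fitted maximal effect; viability measured 16 h after compound addition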
ELG1 MMS cell: qHTS screen for small molecules that inhibit ELG1-dependent DNA repair: Hit Confirmation with MMS Viability. 670 tested, 33% active. shares compounds with ELG1 DNA repair. Potency, µM (series often up to 46.1 µM), for the others: top-dose activity change, negative = viability loss, usual class: cytotoxic. Cell viability with MMS, ELG1-dependent DNA repair;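 further: ELG1-luc HEK293T cells co-treated with 10 µM MMS; potency means the concentration at half of the fitted maximal effect; viability read 16 h after compound addition; nearly all actives have a fitted effect of over 60% in size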
ELG1 unstim viab: qHTS screen for small molecules that inhibit ELG1-dependent DNA repair: Hit Confirmation with Unstimulated Viability Assay; shares compounds with ELG1 DNA repair; cell viability counter-screen, unstimulated, luminescence; Potency, µM (top dose mostly 45.9 µM), without a hit: at the top dose activity change, negative = loss of viability, actives largely listed as cytotoxic; 900 tested, 8% active;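 further: potency means the concentration at half of the fitted maximal effect; compound exposure lasted 16 hours before reading; nearly all actives have a fitted effect of over 55% in size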
FLuc enzyme: qHTS screen for small molecules that inhibit ELG1-dependent DNA repair: Hit Confirmation in Biochemical Luciferin Assay; shares compounds with ELG1 DNA repair; purified firefly luciferase, luminescence counter-screen; Potency, µM (highest dose often 57.5 µM), inactives show at the top dose activity, negative = inhibition, usual class: inhibitors; 350 tested, 10% active; AID 624253, 2012; further: potency means the concentration at half of the fitted maximal effect
Active calls of the source: *; u = inconclusive; x = not tested or not shown; [ ] = dose if it differs, or a comment. Most compounds without a hit are left out; they make up all but 8% or so of the library. Unless noted, the call rests on the fitted dose curve; in most records, active means well fitted curve in the direction sought with a large enough effect; inconclusive means small, poorly fitted or top-dose-only effect, or another doubt; inactive means no such curve, though single readings can be large; an effect the other way counts as inactive or inconclusive. On the % scale 0 is the no-effect control and ±100 the full control effect.

SMILES	Gal4-VP16 FLuc	TSHR antag	Coupling enz	RORg inh	ELG1 DNA repair	ELG1 FLuc counter	ELG1-Luc inh	ELG1-Luc MMS	ELG1 5FU viab	ELG1 MMS cell	ELG1 unstim viab	FLuc enzyme
COc1cc2c(cc1OC)C(COc1ccc3c(C)cc(=O)oc3c1)N(C(=O)c1ccco1)CC2 (stereo unspecified)	-13%	5	1	-10%	2.3µM*	6%	5.6µM*	22µM*	-4%	u	u	-10%
Cc1ccc(F)cc1NC(=O)N1CCN(c2ccnc3cc(Cl)ccc23)CC1	0%	-5	0	7%	u	x	x	x	x	x	x	x
CNC(=S)N1N=C(c2ccc(OC)cc2)CC1c1ccc(Cl)cc1Cl (stereo unspecified)	-5%	16	-8	-8%	4.6µM*	x	u	-22%	u	-7%	3%	x
C[C@H]1C2=C3C(CC[C@H]4C(OCc5ccc(F)cc5C(F)(F)F)OC[C@](C)([C@@H]34)N(C(=O)OC(C)(C)C)C2)C2COC(=O)OCC21 (stereo partly specified)	5%	x	1	-7%	x	x	x	x	x	x	x	x
COc1ccc(CCNc2ncnc3sccc23)cc1OC	0.63µM*	-32	-2	u	0.29µM*	12%	u	0.28µM*	0%	0.4µM*	u	-10%
CCOC(=O)N1CCN(C(=O)CSCC(=O)Nc2nc(-c3ccccc3)cs2)CC1	-17%	-12	1	u	u	49%	x	x	x	x	-14%	-7%
COc1cc(OC)cc(-c2cc3cc4c(cc3cn2)OCO4)c1	x	-48	x	x	u	x	x	x	x	x	u	x
O=C(NCc1ccc(Cl)cc1)c1cccc2c1C(=O)N(CC1CCCO1)C2 (stereo unspecified)	-6%	-3	0	37%	u	x	x	x	x	x	x	x
O=c1[nH]c(=O)n([C@@H]2O[C@H](CO)[C@@H](O)[C@H]2O)cc1F	-18%	x	1	7%	x	x	x	x	x	x	u	x
O=C(COC(=O)c1cc([N+](=O)[O-])ccc1NCCO)c1ccccc1	-22%	7	1	u	-3%	x	x	x	x	x	x	x
Cn1c2ccccc2c(=O)c2cc(NCCCN3CCOCC3)ccc21	x	7	x	x	u	x	x	x	x	x	-4%	x
COc1cc2c(cc1OC)CN(c1nc(CN3CCOCC3)nc3sc4c(c13)CCCC4)CC2	u	-4	3	14µM*	2.9µM*	u	4µM*	10µM*	u	16µM*	u	-7%
COc1cccc(OC)c1C(=O)NC(=S)Nc1cccc(NC(=O)c2ccco2)c1	-3%	3	0	24%	-16%	x	x	x	x	x	x	x
O=C(Nc1ccc(N2CCN(C(=O)c3ccco3)CC2)cc1)c1ccc([N+](=O)[O-])cc1Cl	-11%	9	x	1%	4.6µM*	x	6.3µM*	7.1µM*	u	u	u	x
CCC1=C2CC[C@H]3C(=O)NC(=O)[C@H]3[C@H]2[C@@]2(Cc3ccccc3)C(=NCc3ccccc3)OC(=O)N2C1=O	10%	x	-1	0%	x	x	x	x	x	x	x	x
c1ccc(-c2csc3ncnc(-n4cnc5ccccc54)c23)cc1	15%	9	13	-26%	-18%	x	x	x	x	x	x	x
Cc1cc2ncc(-c3ccccc3)nc2cc1C	u	-12	0	u	u	x	x	x	x	x	u	x
CCOC(=O)c1c(C)[nH]c(C(=O)Nc2cc(OCC)c(N3CCOCC3)cc2OCC)c1C	x	-18	x	x	4.6µM*	x	5.6µM*	19%	u	0%	-16%	x
Cc1ccc(CNC(=O)c2oc3ccc(S(=O)(=O)N4CCC5(CC4)OCCO5)cc3c2C)cc1	3%[0.365 µM]	-16	-2	37%	0.82µM*	u	3.5µM*	14µM*	u	22µM*	u	-1%
COc1cccc2cc(C(=O)NCc3ccccc3)c(=N)oc12	-2%	13	0	-15%	u	x	x	x	x	x	x	x
CCOc1ccc(CC(=O)Nc2ccc(NC(=O)c3ccco3)cc2)cc1OCC	14%	3	2	6%	2.3µM*	x	u	0.063µM*	12%	0.07µM*	8%	x
COc1cc(OC)cc(C(=O)Nc2sc3c(c2C(N)=O)CCC3)c1	1%	-9	-1	-1%	u	x	x	x	x	x	x	x
CCCCCC(=O)Nc1ccc(Cl)cn1	-13%	47	2	40%	u	x	x	x	x	x	x	x
CC(C)C(=O)SCCCCCCC(=O)Nc1nc(-c2ccccc2)cs1	u	x	-2	-7%	x	x	x	x	x	x	-4%	x
CCCCC[C@@H]1C=C(C(=O)O)[C@H](c2ccc(Br)cc2)N1S(=O)(=O)c1ccc(C)cc1	x	-9	x	x	-8%	x	x	x	x	x	x	x

Source: PubChem BioAssay
